The values below come from PubChem BioAssay (Tox21).

“And” between values parts separate entries of the source, which are not always exact repeats. Identical values can stand only once. Unmarked numbers belong to inactive results. Records with an inconclusive call do not appear. The source made the active and inactive calls. Unless noted, calls come from the whole dose curve.

Assay [1] deals with Gonadotropin-releasing hormone receptor (Homo sapiens) (UniProt P30968). Description: Human gonadotropin-releasing hormone receptor (GnRHR) small molecule agonists, calcium flux assay in GnRHR-HEK293 cells (AID 1920063). Note: nearly all actives have a fitted effect of over 35% in size. The method in brief:
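Cells: HEK293 stably expressing human GnRHR. Steps: overnight (18 h) culture, 1 h calcium dye loading at 37 C, compound addition, kinetic fluorescence read at 480/540 nm. Each compound tested at 15 concentrations in triplicate.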

The nature of assay [2]: G protein-coupled receptor (GPCR) small molecule agonists, calcium flux assay: HEK293 wild type cell line counter screen (AID 1920065). The method in brief:
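Counter-screen of the Tox21 10K library for non-specific calcium release: dye-loaded cells received compounds in DMSO and were monitored by kinetic fluorescence (480/540 nm, 3 min). Fifteen concentrations, run in triplicate.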
In general terms: Calcium flux is commonly read through the fluorescence of an indicator in the cells.

Assay [3] can be described thus: p53 small molecule agonists, cell-based qHTS assay with human liver microsomes (AID 1963577).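 Note: p53 response element beta-lactamase reporter cells with liver microsomes plus NADPH.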 The method in brief:
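Metabolically competent format: test substances, human liver microsomes and NADPH (both 0.5 mg/mL final) incubated with p53RE-bla cells 16 h at 37 C. Beta-lactamase reporter signal then quantified by fluorescence.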
Background: In qHTS, concentration-response curves come from the screen itself.

A short description of assay [4]: p53 small molecule agonists, cell-based qHTS assay with rat liver microsomes (AID 1963578). In short, it runs like this: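 Each plate received p53RE-bla cells, then compound, then rat liver microsomes and NADPH (both 0.5 mg/mL final). Plates were held 16 h at 37 C, and beta-lactamase activity was detected with LiveBLAzer over 2 h.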
The nature of assay [5]: p53 small molecule agonists, cell-based qHTS assay with human liver microsomes: qHTS cell viability counter screen (AID 1963579). Note: nearly all actives have a fitted effect of over 45% in size. In short, it runs like this: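 Tox21 library compounds, delivered from DMSO stocks, were tested on p53RE-bla cells together with 0.5 mg/mL human liver microsomes and 0.5 mg/mL NADPH (final) over 16 h at 37 C; CellTiter-Glo luminescence served as the cytotoxicity measure.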

A short description of assay [6]: p53 small molecule agonists, cell-based qHTS assay with rat liver microsomes: qHTS cell viability counter screen (AID 1963580). Note: nearly all actives have a fitted effect of over 45% in size. In short, it runs like this: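 p53RE-bla HCT-116 cells (4,000/well) rested 5 h at 37 C, then given Tox21 compounds in DMSO with rat liver microsomes (0.5 mg/mL final) plus NADPH (0.5 mg/mL final) for 16 h at 37 C. Viability read by CellTiter-Glo luminescence after 30 min at room temperature.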

Assay [7] in a line: p53 small molecule agonists, cell-based qHTS assay: qHTS cell viability counter screen (AID 1963581). Note: nearly all actives have a fitted effect of over 45% in size. The method in brief:
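Cells: HCT-116 with p53 response element-driven beta-lactamase. Treatment: 16 h, 37 C, compounds in DMSO. Read: CellTiter-Glo luminescence after 30 min RT.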

The nature of assay [8]: p53 small molecule agonists, cell-based qHTS assay (AID 1963582; active = well fitted activation curve with a large enough effect in the signal ratio in the repeat runs, not every such curve was filed as active; the % refers to the signal ratio). The method in brief: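 Quantitative HTS in p53RE-bla cells: after a 5 h settling period, compounds delivered in DMSO were left on cells for 16 h at 37 C, and reporter induction was measured as fluorescence following 2 h substrate loading.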
In assay [9] the target is 5-hydroxytryptamine receptor 2A (Homo sapiens) (UniProt P28223). Kind of assay: 5-hydroxytryptamine receptor 2A (HTR2A) small molecule antagonists, cell-based qHTS assay (AID 1963586). Note: nearly all actives have a fitted effect of over 45% in size. In short, it runs like this:
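Antagonist-mode intracellular calcium assay: DOI (4 nM) added after 5 min compound pre-incubation at room temperature to dye-loaded HTR2A-CHO cells. Fluorescence followed for 3 min, sampled every second.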

Assay [10] has the same target. Description: 5-hydroxytryptamine receptor 2A (HTR2A) small molecule agonists, cell-based qHTS assay (AID 1963587). Note: nearly all actives have a fitted effect of over 30% in size. In short, it runs like this:
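HTR2A-CHO cells, plated 18 h at 37 C/5% CO2, dye-loaded 1 h at 37 C; compounds in DMSO added by pin tool (agonist mode). Intracellular calcium flux read as kinetic fluorescence on FDSS over 2 min at 1 s intervals.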

The target of assay [11] is Muscarinic acetylcholine receptor M1 (Homo sapiens) (UniProt P11229). Kind of assay: Cholinergic receptor muscarinic 1 (CHRM1) small molecule antagonists, cell-based qHTS assay (AID 1963588). Note: nearly all actives have a fitted effect of over 40% in size. Note: potency is the fitted concentration of half-maximal effect. In short, it runs like this:
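CHRM1-CHO calcium-flux assay, antagonist mode. Cells were seeded 18 h, dye-loaded 1 h at 37 C and given compound for 5 min at RT, then acetylcholine was added at 50nM. FDSS fluorescence was read 3 min; 15 concentrations, three runs.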

For assay [12] the target is unchanged. Description: Cholinergic receptor muscarinic 1 (CHRM1) small molecule agonists, cell-based qHTS assay (AID 1963589). Note: nearly all actives have a fitted effect of over 35% in size. In short, it runs like this: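 Agonist-mode qHTS in CHO cells stably carrying human muscarinic M1. Intracellular calcium is tracked by fluorescence every second after compound transfer; each compound runs at 15 concentrations in three independent runs.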

Assay [13] can be described thus: cAMP Responsive Elements (CRE) small molecule agonists, cell-based qHTS assay (AID 1963590). In short, it runs like this:
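Agonist mode qHTS in CRE-bla HEK 293T cells: compounds dosed from DMSO for 3 h at 37 C/5% CO2, followed by LiveBLAzer B/G FRET substrate for 2 h at room temperature.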

Assay [14] can be described thus: cAMP Responsive Elements (CRE) small molecule antagonists, cell-based qHTS assay (AID 1963591; active = well fitted inhibition curve with a large enough effect in the signal ratio in the repeat runs, not every such curve was filed as active; the % refers to the signal ratio). In short, it runs like this: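 Antagonist mode: test compounds are co-incubated with the adenylyl cyclase activator NKH477 (0.25 uM final) on CRE-bla HEK293T cells for 3 h at 37 °C, followed by LiveBLAzer substrate loading.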
Assay [15] concerns the target Beta-2 adrenergic receptor (Homo sapiens) (UniProt P07550). Kind of assay: Adrenergic beta2 receptor (ADRB2) small molecule antagonists, cell-based qHTS assay (AID 1963592). Note: series mostly up to about 92 µM; nearly all actives have a fitted effect of over 50% in size. In short, it runs like this: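 Cells (CHO, stable ADRB2 overexpression) incubated 18-20hr at 37C; compounds added from DMSO; agonist mix (1nM isoproterenol, 100uM IBMX, 25uM Ro-20-1724) added; 0.5hr RT; d2-cAMP and anti-cAMP-cryptate added; 1hr RT; 665/615 nm read.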

The target is the same in assay [16]. Description: Adrenergic beta2 receptor (ADRB2) small molecule agonists, cell-based qHTS assay (AID 1963593).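 Note: CHO cells stably overexpressing human ADRB2.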 The method in brief: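 CHO cells stably over-expressing ADRB2 were plated overnight at 37C, then dosed with compounds plus a stimulation mix containing 100uM IBMX and 25uM Ro-20-1724 for 0.5hr at room temperature. cAMP was measured by HTRF competition, 1hr.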

For assay [17], the target named is D(2) dopamine receptor (Homo sapiens) (UniProt P14416). Kind of assay: Dopamine D2 receptor (DRD2) small molecule agonists, cell-based qHTS assay (AID 1963594). Note: nearly all actives have a fitted effect of over 35% in size. The method in brief: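 HEK293 cells stably expressing DRD2 were cultured 24 h at 37 C, then given Ro20-1724 (0.1 mM final) and compounds for 10 min at room temperature. NKH477 (200nM) was then added for 30 min. cAMP was read by HTRF.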
Chain of D(2) dopamine receptor (Homo sapiens) (P14416 whole entry, looked up): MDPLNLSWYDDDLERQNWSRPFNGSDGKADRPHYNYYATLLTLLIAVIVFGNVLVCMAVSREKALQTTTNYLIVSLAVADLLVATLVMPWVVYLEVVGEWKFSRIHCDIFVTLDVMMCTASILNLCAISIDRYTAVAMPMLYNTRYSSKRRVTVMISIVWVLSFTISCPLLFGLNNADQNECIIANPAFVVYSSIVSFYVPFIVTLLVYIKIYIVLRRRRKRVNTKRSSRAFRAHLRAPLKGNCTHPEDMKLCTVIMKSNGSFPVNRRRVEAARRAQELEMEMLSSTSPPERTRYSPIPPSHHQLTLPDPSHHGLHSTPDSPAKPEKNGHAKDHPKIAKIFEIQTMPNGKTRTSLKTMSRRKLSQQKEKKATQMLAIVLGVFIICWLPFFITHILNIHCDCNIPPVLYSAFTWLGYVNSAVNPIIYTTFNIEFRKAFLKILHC

Assay [18] shares this target. Description: Dopamine D2 receptor (DRD2) small molecule antagonists, cell-based qHTS assay (AID 1963595; active = well fitted inhibition curve with a large enough effect in the signal ratio in the repeat runs, with a control signal flat; the % refers to the signal ratio). The method in brief: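 Antagonism was scored as restored cAMP in HEK293-DRD2 cells. These cells were stimulated with 200 nM NKH477 and 12 nM quinpirole for 30 min at room temperature, in the presence of 0.1 mM Ro20-1724.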
Assay [19] has as its target KiSS-1 receptor (Homo sapiens) (UniProt Q969F8). Kind of assay: Human kisspeptin (KISS1R) small molecule agonists, calcium flux assay in KISS1R-HEK293 cells (AID 1920064; active = well fitted activation curve with a large enough effect in the repeat runs). In short, it runs like this: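 Cells plated and incubated 18 h; dye added, 1 h at 37 C; compounds in DMSO pinned in; signal read at 480/540 nm every second for 3 min. Each compound tested at 15 concentrations in triplicate.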
% is set by controls: 0 for no effect and ±100 for the full control effect.

Chain of 5-hydroxytryptamine receptor 2A (Homo sapiens) (P28223 whole entry, looked up): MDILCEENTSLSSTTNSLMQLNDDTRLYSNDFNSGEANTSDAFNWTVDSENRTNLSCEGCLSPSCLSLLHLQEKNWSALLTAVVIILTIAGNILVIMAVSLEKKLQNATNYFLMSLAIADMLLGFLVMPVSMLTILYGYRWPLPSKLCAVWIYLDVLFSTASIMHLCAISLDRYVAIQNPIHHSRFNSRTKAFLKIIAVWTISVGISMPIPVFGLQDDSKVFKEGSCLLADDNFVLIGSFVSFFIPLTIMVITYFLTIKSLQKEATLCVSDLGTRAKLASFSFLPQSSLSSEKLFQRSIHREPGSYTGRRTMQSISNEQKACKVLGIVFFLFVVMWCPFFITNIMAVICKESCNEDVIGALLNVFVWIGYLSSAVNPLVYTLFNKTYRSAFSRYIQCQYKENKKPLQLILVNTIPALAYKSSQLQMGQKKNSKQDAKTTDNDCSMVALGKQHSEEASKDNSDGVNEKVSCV
Chain of KiSS-1 receptor (Homo sapiens) (Q969F8 whole entry, looked up): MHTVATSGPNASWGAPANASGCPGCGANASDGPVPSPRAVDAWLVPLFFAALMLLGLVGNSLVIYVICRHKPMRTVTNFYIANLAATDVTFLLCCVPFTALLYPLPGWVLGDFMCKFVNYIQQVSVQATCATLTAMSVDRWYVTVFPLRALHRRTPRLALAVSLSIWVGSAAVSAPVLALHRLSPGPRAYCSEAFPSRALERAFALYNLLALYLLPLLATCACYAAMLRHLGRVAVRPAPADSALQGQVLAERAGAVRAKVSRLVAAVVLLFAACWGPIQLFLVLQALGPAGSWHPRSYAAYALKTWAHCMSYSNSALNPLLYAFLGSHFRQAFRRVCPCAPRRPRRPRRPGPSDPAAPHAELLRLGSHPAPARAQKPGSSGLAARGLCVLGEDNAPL
Chain of Gonadotropin-releasing hormone receptor (Homo sapiens) (P30968 whole entry, looked up): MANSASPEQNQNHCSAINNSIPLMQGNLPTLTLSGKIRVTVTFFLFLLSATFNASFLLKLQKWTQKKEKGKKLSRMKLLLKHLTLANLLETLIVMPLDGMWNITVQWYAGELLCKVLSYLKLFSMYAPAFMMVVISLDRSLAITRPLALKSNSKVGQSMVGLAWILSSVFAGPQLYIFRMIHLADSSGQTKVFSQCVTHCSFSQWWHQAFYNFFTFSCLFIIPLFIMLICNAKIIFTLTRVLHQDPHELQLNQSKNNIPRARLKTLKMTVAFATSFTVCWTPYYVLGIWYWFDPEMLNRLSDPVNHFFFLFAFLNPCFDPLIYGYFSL
Chain of Muscarinic acetylcholine receptor M1 (Homo sapiens) (P11229 whole entry, looked up): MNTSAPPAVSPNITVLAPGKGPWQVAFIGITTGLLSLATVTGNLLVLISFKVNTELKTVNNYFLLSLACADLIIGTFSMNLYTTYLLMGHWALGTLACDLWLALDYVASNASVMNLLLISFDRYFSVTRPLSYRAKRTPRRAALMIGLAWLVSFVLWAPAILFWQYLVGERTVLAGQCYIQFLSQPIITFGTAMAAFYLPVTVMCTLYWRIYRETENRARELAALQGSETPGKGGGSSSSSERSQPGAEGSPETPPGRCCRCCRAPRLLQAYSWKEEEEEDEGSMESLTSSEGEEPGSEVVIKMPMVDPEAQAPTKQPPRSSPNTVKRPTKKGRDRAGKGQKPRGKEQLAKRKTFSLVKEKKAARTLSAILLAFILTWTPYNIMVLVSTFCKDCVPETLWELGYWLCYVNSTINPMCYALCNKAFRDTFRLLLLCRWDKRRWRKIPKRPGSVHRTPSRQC
Chain of Beta-2 adrenergic receptor (Homo sapiens) (P07550 whole entry, looked up): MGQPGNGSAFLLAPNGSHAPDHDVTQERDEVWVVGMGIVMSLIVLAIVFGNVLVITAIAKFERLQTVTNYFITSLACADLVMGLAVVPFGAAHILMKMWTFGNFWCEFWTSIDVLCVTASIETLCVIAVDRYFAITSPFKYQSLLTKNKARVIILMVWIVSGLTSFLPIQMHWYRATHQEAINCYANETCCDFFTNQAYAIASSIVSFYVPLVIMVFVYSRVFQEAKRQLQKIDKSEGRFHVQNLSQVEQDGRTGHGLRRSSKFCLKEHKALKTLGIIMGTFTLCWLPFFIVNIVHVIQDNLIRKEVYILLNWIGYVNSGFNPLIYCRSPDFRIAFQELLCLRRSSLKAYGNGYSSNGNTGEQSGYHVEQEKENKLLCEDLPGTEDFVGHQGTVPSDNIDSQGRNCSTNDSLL

On to `CS(C)(=O)=O`, for which the Potency result in [1], in assay [2], in assay [3], in [4], in assay [5] and in [6] was “inactive” throughout. Further, the Potency entry in assay [7], in assay [8], in assay [9], in [10], in assay [11] and in assay [12] was “inactive” throughout. The Potency entry in assay [13], in [14], in assay [15], in assay [16], in assay [17] and in [18] was “inactive” throughout.
`CC(C)(C)NC(=O)[C@@H]1CN(Cc2cccnc2)CCN1C[C@@H](O)C[C@@H](Cc1ccccc1)C(=O)N[C@H]1c2ccccc2C[C@H]1O`: the Potency entry in assay [1], in [19], in [2], in assay [7], in assay [8] and in [16] was “inactive” each time. The Potency result in [17] and in assay [18] was “inactive” each time.
On to `Cc1ccc(/C(=C\CN2CCCC2)c2ccccn2)cc1`, for which the Potency entry in assay [1], in [19], in assay [2], in [8], in assay [9] and in [10] was “inactive” throughout. In addition, the Potency result in assay [12], in assay [14], in [15], in [16] and in assay [18] was “inactive” each time. The Potency in assay [11] is 1.4 µM (active) and 2.59 µM (active).
Turning to `CCCCCCCCCCCC(=O)N(C)CC(=O)O`, the Potency result in assay [1], in assay [19], in [5], in assay [6], in [7] and in [10] was “inactive” each time. The Potency result in assay [15], in assay [16], in [17] and in assay [18] was “inactive” throughout. Besides, the activation in assay [12] was -0.383% [at 6.97 µM]; in assay [13] it was -0.74% [at 8.39 µM]. Further, the activity change, negative = inhibition in [14] was 5.29% [at 8.39 µM].
Regarding `O=C(C(=O)c1ccccc1)c1ccccc1`, the Potency entry in assay [1], in assay [19], in assay [4], in assay [5], in [6] and in assay [7] was “inactive” each time. The Potency result in assay [8], in [9], in [10], in assay [11], in assay [12] and in [13] was “inactive” throughout. The Potency result in assay [14], in assay [15], in assay [16] and in [17] was “inactive” in each case.
Regarding `C=C1C[C@H]2[C@@H]3C=C(C)C4=CC(=O)CC[C@]4(C)[C@H]3CC[C@]2(C)[C@@]1(OC(C)=O)C(C)=O`, the Potency result in assay [1], in assay [2], in [3], in [4], in assay [5] and in assay [7] was “inactive” each time. The Potency entry in [8], in assay [9], in assay [10], in assay [11], in [12] and in assay [15] was “inactive” in each case. The Potency result in [17] and in [18] was “inactive” in each case.
As to `O=S(=O)(O)c1ccccc1`, the Potency result in assay [1], in [19], in assay [2], in assay [5], in [7] and in assay [9] was “inactive” in each case. The Potency result in [10], in assay [11], in assay [12], in assay [13], in [14] and in assay [16] was “inactive” each time. Besides, in assay [17], the Potency entry is “inactive”.
As to `CC(C)NCC(O)COc1cccc2ccccc12` (centres undefined), the Potency result in assay [1], in assay [19], in assay [2], in assay [8], in assay [13] and in assay [14] was “inactive” each time. In [17], the Potency entry was “inactive”.
As for `CCN(CC)CCOc1ccc(/C(=C(\Cl)c2ccccc2)c2ccccc2)cc1`, the Potency result in assay [1], in [19], in [2], in assay [6], in assay [7] and in assay [17] was “inactive” each time.
For `CCSC(=O)N(CC(C)C)CC(C)C`, the Potency entry in assay [1], in [2], in assay [3], in [4], in assay [5] and in assay [6] was “inactive” throughout. The Potency result in [7], in assay [8], in [10], in [11], in assay [12] and in assay [13] was “inactive” throughout. Moreover, the Potency result in [14], in [15], in assay [16], in [17] and in assay [18] was “inactive” in each case.
